Where “and” joins values, the source holds several entries; their conditions need not be identical. Equal values may be shown once. Inconclusive results are not listed. Where a call stands in place of a potency, no number is given. Calls of active or inactive are those of the source. Unless noted, the call rests on the fitted dose curve.
Key:
[1] = molecular target: Peroxisome proliferator-activated receptor gamma (Homo sapiens) (UniProt P37231); test: qHTS assay for small molecule antagonists of peroxisome proliferator-activated receptor gamma signaling (AID 588537; active means well fitted inhibition curve with a large enough effect in the signal ratio, with a control signal flat, not every such curve was filed as active; the % refers to the signal ratio;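 further: reporter cells co-stimulated with 50 nM rosiglitazone agonist during compound treatment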)
Peroxisome proliferator-activated receptor gamma (Homo sapiens), sequence (P37231 whole entry, looked up): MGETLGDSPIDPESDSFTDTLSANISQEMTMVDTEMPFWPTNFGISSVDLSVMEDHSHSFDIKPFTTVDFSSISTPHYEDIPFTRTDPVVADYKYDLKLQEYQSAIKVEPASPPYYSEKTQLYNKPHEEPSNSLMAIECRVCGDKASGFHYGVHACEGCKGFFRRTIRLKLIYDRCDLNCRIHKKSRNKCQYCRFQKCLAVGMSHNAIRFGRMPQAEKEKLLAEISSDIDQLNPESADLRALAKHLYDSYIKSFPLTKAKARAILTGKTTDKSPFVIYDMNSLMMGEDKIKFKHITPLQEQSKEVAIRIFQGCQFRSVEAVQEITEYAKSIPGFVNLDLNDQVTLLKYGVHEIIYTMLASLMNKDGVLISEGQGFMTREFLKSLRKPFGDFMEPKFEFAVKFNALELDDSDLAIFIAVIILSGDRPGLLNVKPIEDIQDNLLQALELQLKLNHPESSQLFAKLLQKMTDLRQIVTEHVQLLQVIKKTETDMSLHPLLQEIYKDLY
Summary of the method: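 Read-out: CCF4 fluorescence (ex 405, em 460/530 nm) after 2 h at RT. Cells were HEK293 carrying a UAS-bla reporter and treated 16 h at 37 C with compound plus rosiglitazone (50 nM final). Normalized to rosiglitazone and DMSO.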

[2] = molecular target: Vitamin D3 receptor (Homo sapiens) (UniProt P11473); test: qHTS assay for small molecule antagonists of vitamin D receptor signaling (AID 588541);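 further: receptor activated by calcitriol during compound treatment; series mostly up to about 77 µM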
Vitamin D3 receptor (Homo sapiens), sequence (P11473 whole entry, looked up): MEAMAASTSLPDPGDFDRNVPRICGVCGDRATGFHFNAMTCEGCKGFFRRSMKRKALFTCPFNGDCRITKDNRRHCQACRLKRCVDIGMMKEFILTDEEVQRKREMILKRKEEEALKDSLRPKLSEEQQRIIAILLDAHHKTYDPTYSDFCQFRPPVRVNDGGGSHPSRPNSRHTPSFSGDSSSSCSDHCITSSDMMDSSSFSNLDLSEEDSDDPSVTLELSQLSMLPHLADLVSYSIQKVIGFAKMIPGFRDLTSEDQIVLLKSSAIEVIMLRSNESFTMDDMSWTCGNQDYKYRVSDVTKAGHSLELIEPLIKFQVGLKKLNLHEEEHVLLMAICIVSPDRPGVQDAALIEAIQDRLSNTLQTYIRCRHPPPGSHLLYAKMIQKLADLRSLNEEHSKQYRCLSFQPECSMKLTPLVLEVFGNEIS
Summary of the method: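 VDR-UAS-bla HEK293T cells in 2% charcoal-stripped FBS were stimulated with 1-alpha,25-dihydroxyvitamin D3 (3 nM final) plus compound for 16 h at 37 C. The beta-lactamase CCF4 readout was normalized to 50 nM agonist and DMSO, and Hill fits gave IC50.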

[3] = molecular target: Vitamin D3 receptor (Homo sapiens) (UniProt P11473); test: qHTS assay for small molecule agonists of vitamin D receptor signaling (AID 588543)
Summary of the method: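 VDR-UAS-bla HEK293T cells, 2000/well, 2% charcoal-stripped FBS; compound titration 16 h at 37 C; CCF4 beta-lactamase ratio read. Normalized to 50 nM 1-alpha,25-dihydroxyvitamin D3 (100%) and DMSO; Hill fit gives EC50, efficacy.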

[4] = qHTS assay for small molecule agonists of retinoid X receptor alpha signaling (AID 588544); details: HEK293T RXRa-UAS-bla, beta-lactamase reporter, 18 h; 530 nm emission
[5] = molecular target: Retinoic acid receptor RXR-alpha (Homo sapiens) (UniProt P19793); test: as above
Retinoic acid receptor RXR-alpha (Homo sapiens), sequence (P19793 whole entry, looked up): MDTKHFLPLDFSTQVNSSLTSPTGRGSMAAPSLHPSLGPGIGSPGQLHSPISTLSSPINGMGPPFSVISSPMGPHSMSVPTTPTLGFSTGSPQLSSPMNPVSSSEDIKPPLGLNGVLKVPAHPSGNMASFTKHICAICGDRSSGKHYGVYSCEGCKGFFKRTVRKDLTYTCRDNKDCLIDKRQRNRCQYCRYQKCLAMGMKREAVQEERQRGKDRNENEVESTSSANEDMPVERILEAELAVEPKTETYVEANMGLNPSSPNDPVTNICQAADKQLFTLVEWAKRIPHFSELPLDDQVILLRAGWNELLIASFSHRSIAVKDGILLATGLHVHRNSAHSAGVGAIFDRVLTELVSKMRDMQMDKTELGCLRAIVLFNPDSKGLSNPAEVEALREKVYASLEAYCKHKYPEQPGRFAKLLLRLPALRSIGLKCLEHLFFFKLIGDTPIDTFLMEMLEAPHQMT

[6] = molecular target: Thyroid hormone receptor beta (Homo sapiens) (UniProt P10828); test: qHTS assay for small molecule agonists of thyroid hormone receptor beta signaling (AID 588545)
Thyroid hormone receptor beta (Homo sapiens), sequence (P10828 whole entry, looked up): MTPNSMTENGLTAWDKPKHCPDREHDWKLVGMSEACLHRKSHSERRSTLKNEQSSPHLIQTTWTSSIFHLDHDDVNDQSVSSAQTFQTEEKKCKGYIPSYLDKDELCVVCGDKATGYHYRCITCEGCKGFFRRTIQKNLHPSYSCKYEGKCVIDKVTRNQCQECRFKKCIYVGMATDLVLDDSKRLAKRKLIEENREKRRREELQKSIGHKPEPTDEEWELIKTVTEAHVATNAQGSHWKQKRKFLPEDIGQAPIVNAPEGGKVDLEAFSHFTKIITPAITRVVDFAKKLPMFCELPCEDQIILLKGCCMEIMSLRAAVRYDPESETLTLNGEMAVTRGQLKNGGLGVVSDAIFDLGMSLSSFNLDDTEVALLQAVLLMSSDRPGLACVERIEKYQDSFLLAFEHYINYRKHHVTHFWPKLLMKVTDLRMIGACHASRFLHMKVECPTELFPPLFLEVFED
Summary of the method: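 Efficacy and EC50 values derive from Hill fits of qHTS titration data, normalized to 10 nM T3 and DMSO-only wells. HEK 293 reporter cells were stimulated for 18 hrs at 37 C, with beta-lactamase activity measured by CCF4 fluorescence.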

[7] = qHTS assay for small molecule antagonists of retinoid X receptor alpha signaling (AID 588546; active means well fitted inhibition curve with a large enough effect in the signal ratio, with a control signal flat, not every such curve was filed as active; the % refers to the signal ratio;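 further: cells stimulated with 9-cis-retinoic acid as agonist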); details: HEK293T RXRa-UAS-bla, beta-lactamase ratio, antagonist mode; measured here: W530 green channel, cytotoxicity proxy
Summary of the method: (§1)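 Beta-lactamase reporter inhibition, read as CCF4 fluorescence ratio (ex 405, em 460/530 nm) after 2 h at RT. HEK293T UAS-bla cells, 2500/well, were stimulated with 9-cis-RA at 500 or 100 nM final alongside test compound for 18 h at 37 C.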

[8] = molecular target: Retinoic acid receptor RXR-alpha (Homo sapiens) (UniProt P19793); test: as above; details: HEK293T RXRa-UAS-bla, beta-lactamase ratio, antagonist mode
Summary of the method: as §1

[9] = molecular target: Thyroid hormone receptor beta (Homo sapiens) (UniProt P10828); test: qHTS assay for small molecule antagonists of thyroid hormone receptor beta signaling (AID 588547; active means well fitted inhibition curve with a large enough effect in the signal ratio, with a control signal flat, not every such curve was filed as active; the % refers to the signal ratio;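 further: cells stimulated with 0.4 nM T3 agonist during compound exposure; series mostly up to about 77 µM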); details: TR-UAS-bla HEK293, beta-lactamase ratio, antagonist mode, 18 h
Summary of the method: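 TR-UAS-bla GripTite HEK293 cells in 2% charcoal/dextran FBS medium; compounds 0.59 nM to 92 uM with T3 at 0.4nM final, 18 h at 37 C. Beta-lactamase read by CCF4 fluorescence (460/530 nm); Hill fits gave IC50 and efficacy.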

[10] = molecular target: Voltage-gated inwardly rectifying potassium channel KCNH2 (Homo sapiens) (UniProt Q12809); test: qHTS Assay for Small Molecule Inhibitors of the Human hERG Channel Activity (AID 588834; active means well fitted inhibition curve with a large enough effect;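 further: lower thallium flux fluorescence means stronger hERG block; nearly all actives have a fitted effect of over 50% in size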; further: potency means the concentration at half of the fitted maximal effect)
Voltage-gated inwardly rectifying potassium channel KCNH2 (Homo sapiens), sequence (Q12809 whole entry, looked up): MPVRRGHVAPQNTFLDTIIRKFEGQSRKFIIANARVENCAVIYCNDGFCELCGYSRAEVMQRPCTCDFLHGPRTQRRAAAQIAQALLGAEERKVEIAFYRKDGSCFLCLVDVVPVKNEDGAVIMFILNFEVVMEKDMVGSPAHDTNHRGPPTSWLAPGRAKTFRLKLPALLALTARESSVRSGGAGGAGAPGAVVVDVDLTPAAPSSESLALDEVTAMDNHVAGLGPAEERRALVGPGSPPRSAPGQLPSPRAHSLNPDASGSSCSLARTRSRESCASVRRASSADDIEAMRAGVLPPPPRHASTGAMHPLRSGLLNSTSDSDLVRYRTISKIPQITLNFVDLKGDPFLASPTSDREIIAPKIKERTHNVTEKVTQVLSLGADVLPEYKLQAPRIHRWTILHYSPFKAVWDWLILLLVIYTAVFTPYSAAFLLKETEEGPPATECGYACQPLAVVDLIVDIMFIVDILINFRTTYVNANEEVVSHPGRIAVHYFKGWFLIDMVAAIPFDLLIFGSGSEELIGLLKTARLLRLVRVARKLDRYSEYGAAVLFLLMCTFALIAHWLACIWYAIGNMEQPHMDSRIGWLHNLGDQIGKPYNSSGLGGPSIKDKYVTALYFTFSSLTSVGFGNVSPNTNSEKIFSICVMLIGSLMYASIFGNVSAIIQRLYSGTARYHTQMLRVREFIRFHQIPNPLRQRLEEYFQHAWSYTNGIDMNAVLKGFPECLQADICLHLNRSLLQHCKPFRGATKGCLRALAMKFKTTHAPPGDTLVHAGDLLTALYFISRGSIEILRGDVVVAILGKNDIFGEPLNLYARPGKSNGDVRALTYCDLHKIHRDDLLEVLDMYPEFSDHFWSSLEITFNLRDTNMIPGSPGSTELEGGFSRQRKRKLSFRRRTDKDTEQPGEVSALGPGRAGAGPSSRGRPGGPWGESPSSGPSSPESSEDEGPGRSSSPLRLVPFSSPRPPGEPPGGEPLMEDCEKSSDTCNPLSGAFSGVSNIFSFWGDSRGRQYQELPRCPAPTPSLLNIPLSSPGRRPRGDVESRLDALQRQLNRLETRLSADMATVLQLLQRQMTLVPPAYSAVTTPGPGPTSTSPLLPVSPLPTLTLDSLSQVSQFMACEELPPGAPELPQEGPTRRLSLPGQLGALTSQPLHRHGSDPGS
Summary of the method: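 Thallium serves as surrogate for K+ influx through BacMam-delivered hERG in U2OS cells. Compounds are added for about 10 minutes after dye loading; stimulation buffer then starts flux, monitored kinetically on FDSS.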

Structure (SMILES)	outcome [1]	outcome [2]	outcome [3]	max response [4]	outcome [5]	outcome [6]	max response [7]	max response [8]	activity change % (negative = inhibition) [9]	Potency [10]
CC(C)=O	inactive	inactive	inactive	9.06%	inactive	inactive	9.42%	3.03% (inactive)	-5.42% (inactive)	inactive
CC1=C2[C@@H]([C@H](C)CC[C@H]2/C=C(\C)C(=O)O)[C@H](O)C1	–	–	–	29.1%	inactive	inactive	6.79%	-2.22% (inactive)	–	inactive
C=C[C@]1(C)C[C@@H](OC(=O)CSC(C)(C)CNC(=O)[C@H](N)C(C)C)[C@]2(C)[C@H](C)CC[C@]3(CCC(=O)[C@H]32)[C@@H](C)[C@@H]1O	–	–	–	–	–	–	–	–	–	7.08 µM (active)
CC1(C)C(C=C(Cl)Cl)C1C(=O)OCc1cccc(Oc2ccccc2)c1 (stereo not drawn)	–	inactive	–	–	–	–	-5.2% [middle of 4 runs]	-8.16% (inactive) [middle of 4 runs]	3.43% (inactive) [middle of 4 runs]	inactive
CCCCCCOc1ccc(C(=N)N(CCCC)CCCC)c2ccccc12	–	–	–	–	–	–	–	–	–	2.24 µM (active)
Cc1ccccc1	inactive	inactive	inactive	-1.14% and 7.93%	inactive	inactive	-4.05% and 9.42%	-5.8% (inactive) and 14.2% (inactive)	–	inactive
CC1=C(/C=C/C(C)=C/C=C/C(C)=C/CO)C(C)(C)CCC1	–	inactive	inactive	–	–	inactive	23.5% and 17%	-17.7% (inactive) and -18.6% (inactive)	7.96% (inactive) and 4.62% (inactive)	–
O=C(O)CN(CCN(CC(=O)O)CC(=O)O)CC(=O)O	inactive	–	–	-4.26% and -8.64%	inactive	–	-5.66% and -2.36%	-4.8% (inactive) and -20.2% (inactive)	–	–

Reference: PubChem BioAssay (NCATS)
